target: CLEC9A; assay: pooled miR-30 sensor sort-seq; sequence = guide strand; settings: shRNA
Also: reference of the scale not given here.

Sequence	sensor-assay potency score (higher = more potent)
TTAATCTTCCTCAAGCTGCCAG	0.401
ATAGTAACAACTTTCTCTGTTC	-0.226
TTTTCTTGCTGCTGCATCGCAA	-0.454
TTCTCTTGACTGGTGTGCCAAA	-1.18
TTTGTAGCAGCGTGGAACCTTC	-0.937
TTGGAAGACAGACATTTCTGGT	-0.439
TTGGATGAGTTTTTCTTGCTGC	0.744

target: CLN3; assay: as above; settings: shRNA

Sequence	sensor-assay potency score (higher = more potent)
TGGTACAGCATCTGGTACCAGC	-1.94
TAGAGACAGAGTTGCAGTCAAA	-1.26
AAATCGTGATGAGCTGTTGTGG	-0.817
TTGCAGTCAAATCGTGATGAGC	-1.19
AACAATTTGATGACGAGTGTGG	0.272
TTGAACACTGTCCACCTTTCCC	-0.845
TGACTCAGGGAAGTGTTCCAGA	-0.693
TTTCCCGATGTCCTCTTGTGGC	-1.44
TGAGCAACAAGAAATAGCTGGC	0.625
TACAGCATCTGGTACCAGCGGT	-0.527
AATCCCACTGACGAGAACCCGG	-0.766
TTGTGGAAGGTGTTCACGTAGG	-0.371
TCTGCCAGCAGGAACACCAGGT	0.0628
TCGTGATGAGCTGTTGTGGGGG	-0.528
ATCGTGATGAGCTGTTGTGGGG	-0.665
AATCGTGATGAGCTGTTGTGGG	-0.0059
TGGTCCAACAGAGGGAGCCGGG	-1.78
GTGAGCAACAAGAAATAGCTGG	-0.754
TCAAATCGTGATGAGCTGTTGT	0.182
CAGAGTTGCAGTCAAATCGTGA	-1.16
AACACTGTCCACCTTTCCCGAA	-1.44
AAGTAAACTACGACCAAGGGAA	-0.0602
TTGTGGCTAAGGATGTCGTGGG	-0.303
AAGACCACACCACACAGGCTGG	-1.35
